Laboratory results taken from PubChem BioAssay AID2101 (National Center for Advancing Translational Sciences (NCATS), 2009).
Among all 330,000 compounds or so, about 300 (0.091%) were called active. Another 4% or so got no clear call; they are omitted. For the sample, actives were picked, then their nearest neighbours and some compounds at random. Values without a mark were called inactive. The call rests on the fitted dose curve; in most records, active means well fitted inhibition curve with a large enough effect; inconclusive means small, poorly fitted or top-dose-only effect, or effect the other way, or another doubt; inactive means no such curve, though single readings can be large or run the other way.

target: Lysosomal acid glucosylceramidase (Homo sapiens) (UniProt P04062); assay: qHTS Assay for Inhibitors and Activators of N370S glucocerebrosidase as a Potential Chaperone Treatment of Gaucher Disease; conditions: N370S GC spleen homogenate, 4MU-glucoside fluorescence; series mostly up to 59.4 µM; activity change, negative = inhibition: at the top concentration;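 on activity change, negative = inhibition: 0% = full enzyme activity and -100% = no enzyme basal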
Text: NIH Chemical Genomics Center [NCGC]
NIH Molecular Libraries Probe Production Centers Network [MLPCN]
Assay Submitter (PI): Wei Zheng
Glucocerebrosidase (GC) catalyzes the hydrolysis of beta-glucocerebroside to glucose and ceramide in lysosomes. Mutations in the glucocerebrosidase gene result in Gaucher disease, an autosomal recessive lysosomal storage disorder. Many of the mutations encountered in patients with Gaucher disease are missense alterations that may cause misfolding, decreased stability and/or mistrafficking of this lysosomal protein. […] These inhibitors include iminosugar analogs and three non-iminosugar inhibitors identified from a previous HTS of 62,000 compounds with the wild type recombinant enzyme. However, the enhancement of enzyme activity by the chaperone action of an enzyme inhibitor must be balanced against the direct inhibition of the enzyme. An enzyme activator could also function as a chaperone by binding to the enzyme and helping to correct its misfolding and mistrafficking. While activators for GC have not yet been identified, they may have better therapeutic potential than inhibitors. Therefore the discovery and development of chemical activators may provide a new strategy for the chaperone therapy.
We have optimized a new assay using N370S mutant GC derived from the spleen of a Gaucher patient. […] In addition, the MLPCN compound library has expanded, which increases the chance of finding new and better probes.
NCGC Assay Protocol Summary:
This is a fluorogenic enzyme assay with 4-methylumbelliferyl-beta-D-glucopyranoside as the substrate and N370S glucocerebrosidase from human spleen homogenate as the enzyme preparation. Upon the hydrolysis of this fluorogenic substrate, the resulting product, […] which can be detected by a standard fluorescence plate reader. Data were normalized to the controls for basal activity (without enzyme) and 100% activity (with enzyme). The AC50 values were determined from concentration-response data modeled with the standard Hill equation.
Assay buffer: 50 mM citric acid (titrated with potassium phosphate to pH 5.0), 100 mM potassium chloride, 10 mM sodium chloride, 1 mM magnesium chloride, 0.01% Tween-20.
1536-well assay protocol:
(1) Add 2 ul/well of spleen homogenate (27 ug final)
(2) Add 23 nL compounds in DMSO solution. The final titration was 0.5 nM to 58 uM.
(3) Add 2 ul of substrate (1 mM final)
(4) Incubate at 37C for 40 min.
(5) Add 2 ul stop solution (1M NaOH and 1M Glycine mixture, pH 10)
(6) Detect the assay plate in a ViewLux plate reader (PerkinElmer) with Ex=365 nm and Em=440nm.
Keywords: Glucocerebrosidase, beta-glucosidase, Gaucher Disease, pharmacological chaperone, chaperone therapy, high throughput screening, glucocerebrosidase inhibitor, MLSMR, MLSCN, NIH Roadmap, qHTS and NCGC
Potency means the concentration at half of the fitted maximal effect.

Compared with `O=C(NCc1ccco1)O[C@@H]1C(=O)c2cc(Br)ccc2O[C@H]1c1ccc2c(c1)OCO2`, `c1cncc(CNc2ccnc(-c3ccc4c(c3)OCO4)n2)c1` is lower in “activity change, negative = inhibition” value: 0.0082% for the first, -11.9% for the second.

Compared with `CCn1c(=O)c(=O)n(CC)c2cc(N3CCCCC3)c(NC(=O)c3ccc(Cl)cc3)cc21`, `COc1ccccc1C(=O)Nc1ccc(C)c(S(=O)(=O)N2CCCCC2)c1` is lower in “activity change, negative = inhibition” value: 3.98% for the first, -1.07% for the second.

Compared with `CCC(C)C(N=C1NS(=O)(=O)c2ccccc21)C(=O)N1CCC(C)CC1` (stereo not drawn), `CCc1nnc(NC(=O)C2CCN(C(=O)c3ccccc3C)CC2)s1` is lower in “activity change, negative = inhibition” value: 2.41% for the first, -0.449% for the second.

First: O=C1CN(Cc2ccccc2)S(=O)(=O)c2ccccc21
Second: Cc1ccc(-c2cccc([C@H]3[C@@H]4C=CC[C@@H](C)[C@@H]4C(=O)N3Cc3ccccc3)c2)cc1
The “activity change, negative = inhibition” value of the first is lower: -5.5% for the first, 7.79% for the second.

First: C#CCOCCOCCOCCNc1nc(N2CCN(C(=O)CCCCCCCCCCNC(=O)Cn3cc(CCCCCN)nn3)CC2)nc(N2CCN(C(=O)CCCCCCCCCCNC(=O)[C@H](CO)n3cc(CCCSC)nn3)CC2)n1
Second: C#CCOCCOCCOCCNc1nc(N2CCN(C(=O)Cn3cc(CCCCN)nn3)CC2)nc(N2CCN(C(=O)[C@H](CCCCN)n3cc(CCC(=O)O)nn3)CC2)n1
The “activity change, negative = inhibition” value of the first is lower: -28% for the first, -0.601% for the second.

Compared with `O=c1c(O)c(-c2ccc(O)cc2)oc2ccccc12`, `CCc1cccc(NC(=O)COC(=O)c2cc(=O)c3ccccc3o2)c1` is lower in “activity change, negative = inhibition” value: 21% for the first, 0.464% for the second.

First: CCCCN(CC(=O)Nc1cccc(S(=O)(=O)N2CCCC2)c1)Cc1nc2ccccc2c(=O)[nH]1
Second: CCc1ccc(CN(C)C(C)C(=O)Nc2ccc(S(=O)(=O)N3CCCC3)cc2)cc1 (stereo not drawn)
The “activity change, negative = inhibition” value of the first is higher: 12.9% for the first, -12.1% for the second.

Compared with `COc1cc(C(=O)OCC(=O)NC23CC4CC(CC(C4)C2)C3)cc(OC)c1OC`, `COc1cc(C(c2c(NC(=O)c3ccco3)sc(C)c2C)N2CCOCC2)cc(OC)c1OC` (stereo not drawn) is higher in “activity change, negative = inhibition” value: -2.45% for the first, -2.37% for the second.

Going from `CN1CCN(c2ncc3nc(-c4ccc(Cl)cc4)c(=O)n(-c4ccccc4)c3n2)CC1` to `Cc1cccc(N2CCN(C(=O)c3cccc(S(=O)(=O)N4CCc5ccccc5C4)c3)CC2C)c1` (stereo not drawn), the “activity change, negative = inhibition” value falls from -18.9% to -25.4%.

First: COc1ccc(-c2ccc(C3C4C=CCCC4(C)C(=O)N3Cc3ccccc3)c(F)c2)cc1OC (stereo not drawn)
Second: COc1cc(OC)c2c(c1C(CCN1CCCCC1)c1ccc(N(C)C)cc1)OC(=O)CC2c1ccc(N(C)C)cc1 (stereo not drawn)
The “activity change, negative = inhibition” value of the first is higher: 2.67% for the first, -10.2% for the second.

First: Cc1csc(SCC(=O)N(c2ccccc2)C(C)C)n1
Second: CC(=O)N1[C@H](C)C=C[C@]1(Cc1ccccc1)C(=O)NCc1ccccn1
The “activity change, negative = inhibition” value of the first is lower: -6.31% for the first, 7.18% for the second.

First: CC(=O)c1ccc(OCCCC(=O)Nc2ccc(C)c(S(=O)(=O)N3CCOCC3)c2)cc1
Second: Cc1ccc(C(=O)NCCN2CCOCC2)cc1C
The “activity change, negative = inhibition” value of the first is lower: 0.719% for the first, 0.992% for the second.

Compared with `O=C(C1CC(=O)N(C2CCCC2)C1)N1CCN(c2cccc(C(F)(F)F)c2)CC1` (stereo not drawn), `Cc1[nH]c(C)c(S(=O)(=O)N2CCN(c3cccc(C(F)(F)F)c3)CC2)c1C(=O)N1CCCC1` is lower in “activity change, negative = inhibition” value: -9.54% for the first, -10.1% for the second.

Going from `CC(C)C[C@@H](CC(=O)N[C@@H](CCC(=O)O)CC(=O)O)NC(=O)[C@@H]1CCCC[C@H]1NC(=O)C[C@@H](NC(=O)C[C@H](CO)NC(=O)[C@@H]1CCCC[C@H]1N)C(C)C` to `CC1CCN(C(=O)COC(=O)CCC(=O)c2cccs2)CC1`, the “activity change, negative = inhibition” value falls from -2.87% to -8.17%.

First: Cc1nc(-c2ccc(F)cc2)c(CC(=O)N(C)CC(=O)Nc2c(C)cccc2C)s1
Second: Cc1cccc(N2CCN(S(=O)(=O)c3ccc(-c4cc(C)no4)s3)CC2C)c1 (stereo not drawn)
The “activity change, negative = inhibition” value of the first is lower: -17.5% for the first, -0.877% for the second.

Compared with `CC(C)(C)c1ccc(S(=O)(=O)N2CCN(C(=O)c3ccc4c(c3)C(=O)N(Cc3ccncc3)C4=O)CC2)cc1`, `CC(=O)N1CCOc2ccc(S(=O)(=O)N3CCN(c4cccc(C(F)(F)F)c4)CC3)cc21` is higher in “activity change, negative = inhibition” value: -4.23% for the first, -3.52% for the second.

Going from `CCOCCOC(=O)C(C)Oc1ccc(Oc2ncc(C(F)(F)F)cc2Cl)cc1` (stereo not drawn) to `COc1ccccc1CNS(=O)(=O)c1cc(C(=O)NCc2ccccn2)c(Cl)cc1Cl`, the “activity change, negative = inhibition” value falls from -1.23% to -9.28%.

First: CN(C)CCCNC(=S)NCc1ccc(Cl)cc1
Second: CCC1=Nc2cc(C(=O)NCCCN3CCOCC3)ccc2Sc2ccc(Br)cc21
The “activity change, negative = inhibition” value of the first is higher: -7.45% for the first, -29.8% for the second.

First: Fc1ccc(Cl)cc1-c1nc(Nc2ccncc2)c2nccnc2n1
Second: Cc1cc2nc3c(=O)[nH]c(=O)nc-3n(C[C@H](O)[C@H](O)[C@H](O)CO)c2cc1C
The “activity change, negative = inhibition” value of the first is lower: -3.89% for the first, 2.13% for the second.

First: CC1(C)OC2CC3C4CCC5=CC(=O)CCC5(C)C4(F)C(O)CC3(C)[C@]2(C(=O)CCl)O1 (stereo partly drawn)
Second: CC1(C(=O)OCC(=O)Nc2ncc(Cl)cc2Cl)CC1(Cl)Cl (stereo not drawn)
The “activity change, negative = inhibition” value of the first is lower: -5.68% for the first, -0.315% for the second.

Compared with `CCCC[C@@H]1C[C@H]1C(NC(=O)c1ccco1)c1ccc(C(=O)OC)cc1` (stereo partly drawn), `CN1CCN(S(=O)(=O)c2ccc(N3CCN(c4ccccc4O)CC3)c([N+](=O)[O-])c2)CC1` is lower in “activity change, negative = inhibition” value: -2.07% for the first, -19% for the second.

Compared with `C=CC(=C)CCC=C(C)C`, `CO[C@@]12[C@@H](COC(N)=O)C3=C(C(=O)C(C)=C(N)C3=O)N1C[C@@H]1N[C@@H]12` is lower in “activity change, negative = inhibition” value: 10.8% for the first, -3.21% for the second.

In the case of `C#CCOCCOCCOCCNc1nc(N2CCN(C(=O)CCCCCCCCCCNC(=O)[C@H](CCCCN)n3cc(C)nn3)CC2)nc(N2CCN(C(=O)CCCCCCCCCCNC(=O)[C@H](CO)n3cc(CCCSC)nn3)CC2)n1`, the Potency is reported as 15.8 µM (active).
With `S=C(NCCCc1cnc[nH]1)NCCCN(Cc1ccc(Cl)c(Cl)c1)c1ccc(Br)cn1` the Potency was 1 µM (active).
For `Cc1ccccc1CN1C(=O)c2ccccc2Sc2ccc(C(=O)NCCCN3CCOCC3)cc21`, the Potency was 11.2 µM (active).
`O=C1CC(=O)Nc2cc(S(=O)(=O)N3CCN(c4cccc(C(F)(F)F)c4)CC3)ccc2N1` was tested, and the Potency was 14.1 µM (active).
In the case of `Cc1cccc(N2CCN(S(=O)(=O)c3ccc4[nH]c(=O)c(=O)[nH]c4c3)CC2C)c1` (stereo not drawn), the Potency is reported as 12.6 µM (active).

Going from `COc1cccc([C@H]2Oc3ccc(OC)cc3/C(=N\OCC[C@@H]3C=C[C@H](OC(C)=O)[C@H](COC(C)=O)O3)[C@@H]2O)c1` to `O=C1[C@H]2[C@H]3[C@H](O)[C@H](O)C/C(=N/OCc4ccccc4)[C@H]3CC[C@@H]2C(=O)N1Cc1ccccc1`, the activity change, negative = inhibition falls from 10.4% [at 12.8 µM] to 4.77% [at 12.8 µM].

`CC(C)(O/N=C(\C(=O)N[C@@H]1C(=O)N2C(C(=O)[O-])=C(C[n+]3ccccc3)CS[C@@H]12)c1csc(N)n1)C(=O)O` was tested, and the “activity change, negative = inhibition” value was 5.35% [at 21.6 µM].

In the case of `O=NO`, the activity change, negative = inhibition is reported as “inactive”.
